Assay results reported in publication PMC12214610.

Tests used:
Conditions in all cases: virion
CALR = CALR (UniProt P27797)
HSP90B1 = HSP90B1 (UniProt P14625)
HSPA4 = HSPA4 (UniProt P34932)
HSPA8 = HSPA8 (UniProt P11142)
HSPH1 = HSPH1 (UniProt Q92598)
MANF = MANF (UniProt P55145)
ARPC5L = ARPC5L (UniProt Q9BPX5)
CKAP2 = CKAP2 (UniProt Q8WWK9)
STX8 = STX8 (UniProt Q9UNK0)
HSPA5 = HSPA5 (UniProt P11021)
PPIB = PPIB (UniProt P23284)
ITGA3 = ITGA3 (UniProt P26006)
KLC1 = KLC1 (UniProt Q07866)
KLC2 = KLC2 (UniProt Q9H0B6)
LPP = LPP (UniProt Q93052)
MYO18A = MYO18A (UniProt Q92614)
TPM4 = TPM4 (UniProt P67936)
NAP1L4 = NAP1L4 (UniProt Q99733)
NAPA = NAPA (UniProt P54920)
PFDN4 = PFDN4 (UniProt Q9NQP4)
PPP1R7 = PPP1R7 (UniProt Q15435)
Sequence of PPP1R7 (Q15435 whole entry): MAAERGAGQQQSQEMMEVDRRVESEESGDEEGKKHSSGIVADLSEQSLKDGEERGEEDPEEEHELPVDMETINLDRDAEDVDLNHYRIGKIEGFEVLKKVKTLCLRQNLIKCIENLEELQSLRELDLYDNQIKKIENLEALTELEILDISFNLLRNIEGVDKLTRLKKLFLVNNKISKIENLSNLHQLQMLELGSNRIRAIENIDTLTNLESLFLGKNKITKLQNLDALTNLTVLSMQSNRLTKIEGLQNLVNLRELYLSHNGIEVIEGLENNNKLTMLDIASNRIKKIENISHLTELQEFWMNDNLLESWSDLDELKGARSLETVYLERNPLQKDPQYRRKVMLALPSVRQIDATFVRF

PSMC3 = PSMC3 (UniProt P17980)
PSME2 = PSME2 (UniProt Q9UL46)
RTCB = RTCB (UniProt Q9Y3I0)
SERBP1 = SERBP1 (UniProt Q8NC51)
SLC25A6 = SLC25A6 (UniProt P12236)
SNRPB = SNRPB (UniProt P14678)
TMED10 = TMED10 (UniProt P49755)
TMED4 = TMED4 (UniProt Q7Z7H5)
TNPO3 = TNPO3 (UniProt Q9Y5L0)
TRAPPC14 = TRAPPC14 (UniProt Q8WVR3)
TRAPPC2L = TRAPPC2L (UniProt Q9UL33)
TRAPPC9 = TRAPPC9 (UniProt Q96Q05)
VAPA = VAPA (UniProt Q9P0L0)
VPS45 = VPS45 (UniProt Q9NRW7)
YWHAE = YWHAE (UniProt P62258)
Sequence of YWHAE (P62258 whole entry): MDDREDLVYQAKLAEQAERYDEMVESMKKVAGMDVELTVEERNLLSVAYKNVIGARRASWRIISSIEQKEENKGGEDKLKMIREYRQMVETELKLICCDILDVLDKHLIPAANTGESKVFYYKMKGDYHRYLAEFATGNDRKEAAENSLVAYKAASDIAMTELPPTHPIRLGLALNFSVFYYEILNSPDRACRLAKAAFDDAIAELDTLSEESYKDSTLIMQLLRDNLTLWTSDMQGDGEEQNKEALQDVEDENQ

VPS51 = VPS51 (UniProt Q9UID3)
VTI1A = VTI1A (UniProt Q96AJ9)
XRCC5 = XRCC5 (UniProt P13010)
YWHAG = YWHAG (UniProt P61981)
YWHAZ = YWHAZ (UniProt P63104)
Sequence of YWHAZ (P63104 whole entry): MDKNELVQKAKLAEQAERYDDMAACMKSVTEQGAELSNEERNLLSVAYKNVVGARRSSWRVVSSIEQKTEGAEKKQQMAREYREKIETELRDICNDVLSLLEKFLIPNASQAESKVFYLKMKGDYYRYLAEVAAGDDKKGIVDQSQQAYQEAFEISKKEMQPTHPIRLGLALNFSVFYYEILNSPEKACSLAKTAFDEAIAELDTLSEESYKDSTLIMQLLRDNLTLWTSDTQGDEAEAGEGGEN

Sequence of HSPA5, P11021 (P11021 whole entry): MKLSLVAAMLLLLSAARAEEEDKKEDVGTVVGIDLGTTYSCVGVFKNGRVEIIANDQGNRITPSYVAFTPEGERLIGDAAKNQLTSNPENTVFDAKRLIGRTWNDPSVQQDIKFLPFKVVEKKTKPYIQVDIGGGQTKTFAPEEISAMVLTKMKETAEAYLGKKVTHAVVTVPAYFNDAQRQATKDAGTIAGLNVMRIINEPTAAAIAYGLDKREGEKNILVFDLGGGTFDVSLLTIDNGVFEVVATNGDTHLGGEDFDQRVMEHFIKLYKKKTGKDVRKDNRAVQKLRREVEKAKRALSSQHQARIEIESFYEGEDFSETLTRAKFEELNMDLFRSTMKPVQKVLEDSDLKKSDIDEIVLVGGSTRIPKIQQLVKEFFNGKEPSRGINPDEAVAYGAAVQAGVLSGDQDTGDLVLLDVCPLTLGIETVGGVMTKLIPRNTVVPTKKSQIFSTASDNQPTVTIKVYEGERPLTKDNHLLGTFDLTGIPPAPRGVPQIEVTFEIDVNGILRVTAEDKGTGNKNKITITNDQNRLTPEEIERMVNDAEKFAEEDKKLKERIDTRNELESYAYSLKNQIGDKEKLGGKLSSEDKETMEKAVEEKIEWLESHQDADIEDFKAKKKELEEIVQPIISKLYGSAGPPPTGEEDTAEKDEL
Sequence of YWHAQ, P27348 (P27348 whole entry): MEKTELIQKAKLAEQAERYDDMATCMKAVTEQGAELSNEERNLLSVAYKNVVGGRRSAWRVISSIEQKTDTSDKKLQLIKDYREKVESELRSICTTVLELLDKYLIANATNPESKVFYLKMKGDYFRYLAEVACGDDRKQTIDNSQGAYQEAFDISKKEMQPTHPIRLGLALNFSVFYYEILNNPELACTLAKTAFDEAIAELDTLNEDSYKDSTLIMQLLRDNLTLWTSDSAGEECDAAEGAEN
Sequence of NAPA, P54920 (P54920 whole entry): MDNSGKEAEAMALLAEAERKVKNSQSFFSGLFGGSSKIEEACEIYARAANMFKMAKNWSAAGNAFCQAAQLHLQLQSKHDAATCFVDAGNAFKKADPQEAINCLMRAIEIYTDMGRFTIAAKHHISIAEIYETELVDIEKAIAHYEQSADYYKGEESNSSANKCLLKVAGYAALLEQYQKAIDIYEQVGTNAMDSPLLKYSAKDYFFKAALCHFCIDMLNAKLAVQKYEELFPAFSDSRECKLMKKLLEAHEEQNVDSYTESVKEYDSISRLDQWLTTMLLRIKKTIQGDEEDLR
Sequence of STX16, O14662 (O14662 whole entry): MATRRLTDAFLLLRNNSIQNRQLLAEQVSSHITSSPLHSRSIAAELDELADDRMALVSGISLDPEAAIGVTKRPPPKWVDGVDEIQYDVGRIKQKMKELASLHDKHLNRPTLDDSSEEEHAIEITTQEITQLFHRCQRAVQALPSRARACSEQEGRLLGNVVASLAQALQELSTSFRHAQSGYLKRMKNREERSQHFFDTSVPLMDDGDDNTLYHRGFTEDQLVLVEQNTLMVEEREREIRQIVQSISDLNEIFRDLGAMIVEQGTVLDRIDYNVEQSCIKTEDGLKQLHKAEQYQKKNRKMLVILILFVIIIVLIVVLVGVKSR
Sequence of P4HB, P07237 (P07237 whole entry): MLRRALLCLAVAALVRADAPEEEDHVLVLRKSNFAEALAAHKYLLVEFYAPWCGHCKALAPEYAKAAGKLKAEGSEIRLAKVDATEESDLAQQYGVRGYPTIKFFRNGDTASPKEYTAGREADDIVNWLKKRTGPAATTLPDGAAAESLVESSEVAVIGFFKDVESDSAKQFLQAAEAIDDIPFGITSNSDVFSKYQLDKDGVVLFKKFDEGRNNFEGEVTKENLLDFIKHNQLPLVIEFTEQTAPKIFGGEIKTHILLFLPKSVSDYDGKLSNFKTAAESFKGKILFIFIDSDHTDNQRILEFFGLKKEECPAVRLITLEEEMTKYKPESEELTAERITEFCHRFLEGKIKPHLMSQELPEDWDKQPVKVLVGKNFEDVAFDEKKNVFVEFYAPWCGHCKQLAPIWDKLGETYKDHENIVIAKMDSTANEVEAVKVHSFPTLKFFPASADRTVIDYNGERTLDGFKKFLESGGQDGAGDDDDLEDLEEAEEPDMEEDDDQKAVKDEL
Sequence of MYH9, P35579 (P35579 whole entry): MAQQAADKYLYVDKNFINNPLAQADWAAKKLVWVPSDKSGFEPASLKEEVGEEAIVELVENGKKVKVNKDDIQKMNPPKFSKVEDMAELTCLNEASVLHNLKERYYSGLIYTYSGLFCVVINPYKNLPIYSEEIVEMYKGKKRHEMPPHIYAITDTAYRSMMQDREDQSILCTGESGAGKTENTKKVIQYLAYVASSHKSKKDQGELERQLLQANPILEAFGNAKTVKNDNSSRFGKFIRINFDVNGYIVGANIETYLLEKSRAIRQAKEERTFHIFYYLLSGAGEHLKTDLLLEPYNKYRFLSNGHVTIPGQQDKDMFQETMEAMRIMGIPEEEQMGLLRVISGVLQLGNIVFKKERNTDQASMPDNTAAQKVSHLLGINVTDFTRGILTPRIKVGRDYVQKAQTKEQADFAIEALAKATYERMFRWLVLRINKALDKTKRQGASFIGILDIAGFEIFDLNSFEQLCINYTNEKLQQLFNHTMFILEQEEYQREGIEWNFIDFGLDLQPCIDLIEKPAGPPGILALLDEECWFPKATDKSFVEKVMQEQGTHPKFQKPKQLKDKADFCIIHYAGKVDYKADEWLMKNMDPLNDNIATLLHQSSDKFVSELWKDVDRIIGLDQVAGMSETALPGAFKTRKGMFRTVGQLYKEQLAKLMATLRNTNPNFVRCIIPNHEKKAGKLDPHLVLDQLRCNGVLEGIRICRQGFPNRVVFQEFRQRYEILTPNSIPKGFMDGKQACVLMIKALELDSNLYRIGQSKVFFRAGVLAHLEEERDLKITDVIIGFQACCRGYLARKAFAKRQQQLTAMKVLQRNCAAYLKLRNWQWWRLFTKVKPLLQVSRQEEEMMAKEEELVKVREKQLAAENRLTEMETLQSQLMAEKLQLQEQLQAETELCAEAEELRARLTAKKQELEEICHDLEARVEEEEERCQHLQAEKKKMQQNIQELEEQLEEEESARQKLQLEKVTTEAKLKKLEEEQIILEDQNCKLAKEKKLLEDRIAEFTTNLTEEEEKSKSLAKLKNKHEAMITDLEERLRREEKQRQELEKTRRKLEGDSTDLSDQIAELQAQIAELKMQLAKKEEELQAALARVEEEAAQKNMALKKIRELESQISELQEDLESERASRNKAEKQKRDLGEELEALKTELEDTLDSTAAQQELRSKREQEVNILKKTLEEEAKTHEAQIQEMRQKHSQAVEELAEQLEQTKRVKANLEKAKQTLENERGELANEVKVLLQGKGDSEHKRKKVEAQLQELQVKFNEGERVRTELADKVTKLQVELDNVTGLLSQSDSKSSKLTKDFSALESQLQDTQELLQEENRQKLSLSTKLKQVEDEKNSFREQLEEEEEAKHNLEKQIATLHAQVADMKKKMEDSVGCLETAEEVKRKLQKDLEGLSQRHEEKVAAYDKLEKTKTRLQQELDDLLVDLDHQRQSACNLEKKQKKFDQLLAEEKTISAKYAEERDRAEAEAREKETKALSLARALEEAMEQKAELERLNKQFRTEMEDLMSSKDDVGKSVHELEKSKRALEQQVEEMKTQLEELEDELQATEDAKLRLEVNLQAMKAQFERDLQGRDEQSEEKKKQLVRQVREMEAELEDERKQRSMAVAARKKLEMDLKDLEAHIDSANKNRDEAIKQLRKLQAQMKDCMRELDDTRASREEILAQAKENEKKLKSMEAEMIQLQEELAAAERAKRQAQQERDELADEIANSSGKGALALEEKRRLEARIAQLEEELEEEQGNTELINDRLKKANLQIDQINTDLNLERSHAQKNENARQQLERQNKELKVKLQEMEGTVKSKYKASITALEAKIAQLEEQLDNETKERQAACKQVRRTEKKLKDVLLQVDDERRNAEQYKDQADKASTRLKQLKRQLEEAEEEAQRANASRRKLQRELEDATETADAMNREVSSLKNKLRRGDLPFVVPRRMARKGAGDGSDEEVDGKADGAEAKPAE
Sequence of LGALS1, P09382 (P09382 whole entry): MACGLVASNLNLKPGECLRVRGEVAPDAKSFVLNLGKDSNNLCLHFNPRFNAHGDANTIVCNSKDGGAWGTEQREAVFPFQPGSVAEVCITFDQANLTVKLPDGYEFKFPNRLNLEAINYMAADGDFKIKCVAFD

Question: How did the cross-linked residues (CALR) turn out when HSPA5, P11021 was run?
Answer: The cross-linked residues was “K340 - K360”.

Question: What about the cross-linked residues (HSP90B1) of the same substance?
Answer: The cross-linked residues was “K523 - K671”.

Question: What about the cross-linked residues (HSPA4) of the same substance?
Answer: The cross-linked residues was “K81 - K272”.

Question: What about the cross-linked residues (HSPA8) of the same substance?
Answer: Its cross-linked residues is “K579 - K601”.

Question: And the cross-linked residues (HSPH1)?
Answer: Its cross-linked residues is “K376 - K703”.

Question: And the cross-linked residues (MANF)?
Answer: Its cross-linked residues is “K185 - K163”.

Question: ARPC4, P59998 was tested. Which cross-linked residues (ARPC5L) did it give?
Answer: The cross-linked residues was “K44 - K69”.

Question: For NAPA, P54920, which cross-linked residues (CKAP2) is on record?
Answer: Its cross-linked residues is “K227 - K23”.

Question: And the cross-linked residues (STX8)?
Answer: The cross-linked residues was “K285 - K98”.

Question: Which cross-linked residues (HSPA5) does the source give for P4HB, P07237 here?
Answer: Its cross-linked residues is “K71 - K370”.

Question: And the cross-linked residues (PPIB)?
Answer: Its cross-linked residues is “K71 - K84”.

Question: LGALS1, P09382 was tested. Which cross-linked residues (HSPA8) did it give?
Answer: The cross-linked residues was “K29 - K319”.

Question: With GAPDH, P04406 as the substance, how does the cross-linked residues (HSPA8) read?
Answer: Its cross-linked residues is “K219 - K159”.

Question: With ITGB1, P05556 as the substance, how does the cross-linked residues (ITGA3) read?
Answer: Its cross-linked residues is “K619 - K638”.

Question: Which results are given for KIF5B, P33176?
Answer: cross-linked residues (KLC1): K885 - K155; cross-linked residues (KLC2): K885 - K145

Question: How did the cross-linked residues (LPP) turn out when LASP1, Q14847 was run?
Answer: Its cross-linked residues is “K205 - K108”.

Question: Which cross-linked residues (MYO18A) does the source give for MYH9, P35579 here?
Answer: The cross-linked residues was “K1867 - K1727”.

Question: And the cross-linked residues (TPM4)?
Answer: Its cross-linked residues is “K355 - K215”.

Question: NAP1L1, P55209 was tested. Which cross-linked residues (NAP1L4) did it give?
Answer: Its cross-linked residues is “K87 - K105”.

Question: How did the cross-linked residues (NAPA) turn out when STX6, O43752 was run?
Answer: Its cross-linked residues is “K103 - K94”.

Question: How did the cross-linked residues (PFDN4) turn out when VBP1, P61758 was run?
Answer: Its cross-linked residues is “K75 - K43”.

Question: With PPP1CA, P62136 as the substance, how does the cross-linked residues (PPP1R7) read?
Answer: The cross-linked residues was “K26 - K168”.

Question: Which cross-linked residues (PSMC3) does the source give for PSMD9, O00233 here?
Answer: Its cross-linked residues is “K91 - K173”.

Question: How did the cross-linked residues (PSME2) turn out when PSME1, Q06323 was run?
Answer: Its cross-linked residues is “K190 - K177”.

Question: For FAM98A, Q8NCA5, which cross-linked residues (RTCB) is on record?
Answer: Its cross-linked residues is “K277 - K245”.

Question: With RPS3, P23396 as the substance, how does the cross-linked residues (SERBP1) read?
Answer: Its cross-linked residues is “K62 - K281”.

Question: Which cross-linked residues (SERBP1) does the source give for RPS12, P25398 here?
Answer: The cross-linked residues was “K116 - K299”.

Question: SLC25A5, P05141 was tested. Which cross-linked residues (SLC25A6) did it give?
Answer: Its cross-linked residues is “K147 - K147”.

Question: Which cross-linked residues (SNRPB) does the source give for SNRNP70, P08621 here?
Answer: Its cross-linked residues is “K27 - K54”.

Question: How did the cross-linked residues (TMED10) turn out when PPIB, P23284 was run?
Answer: Its cross-linked residues is “K98 - K145”.

Question: With TMED10, P49755 as the substance, how does the cross-linked residues (TMED4) read?
Answer: Its cross-linked residues is “K75 - K87”.

Question: How did the cross-linked residues (TNPO3) turn out when RANBP1, P43487 was run?
Answer: Its cross-linked residues is “K150 - K513”.

Question: With TRAPPC10, P48553 as the substance, how does the cross-linked residues (TRAPPC14) read?
Answer: Its cross-linked residues is “K1219 - K167”.

Question: Which cross-linked residues (TRAPPC2L) does the source give for TRAPPC6B, Q86SZ2 here?
Answer: Its cross-linked residues is “K53 - K102”.

Question: With TRAPPC14, Q8WVR3 as the substance, how does the cross-linked residues (TRAPPC9) read?
Answer: Its cross-linked residues is “K377 - K992”.

Question: How did the cross-linked residues (VAPA) turn out when VAPB, O95292 was run?
Answer: The cross-linked residues was “K200 - K205”.

Question: Which results are given for STX16, O14662?
Answer: cross-linked residues (VPS45): K185 - K192; cross-linked residues (YWHAE): K185 - K50

Question: Which cross-linked residues (VPS51) does the source give for VPS53, Q5VIR6 here?
Answer: Its cross-linked residues is “K126 - K126”.

Question: How did the cross-linked residues (VTI1A) turn out when STX12, Q86Y82 was run?
Answer: Its cross-linked residues is “K245 - K176”.

Question: XRCC6, P12956 was tested. Which cross-linked residues (XRCC5) did it give?
Answer: The cross-linked residues was “K317 - K282”.

Question: With YWHAQ, P27348 as the substance, how does the cross-linked residues (YWHAE) read?
Answer: Its cross-linked residues is “K85 - K29”.

Question: And the cross-linked residues (YWHAG)?
Answer: The cross-linked residues was “K85 - K10”.

Question: For YWHAB, P31946, which cross-linked residues (YWHAZ) is on record?
Answer: The cross-linked residues was “K11 - K85”.

Question: How did the cross-linked residues (YWHAZ) turn out when YWHAG, P61981 was run?
Answer: Its cross-linked residues is “K10 - K85”.
